# Results as given in PubChem BioAssay (NCATS).
# Results filed as inconclusive are left out. Active and inactive are the calls of the source. Calls come from the whole dose curve; as a rule, active = well fitted cell-killing curve with a large enough effect; inconclusive = small, poorly fitted or top-dose-only effect, or effect the other way; inactive = no such curve, though single readings can be large or run the other way.
# What was measured:
# [1] = Viability qHTS for spleen associated tyrosine kinase inhibitor (SYKi) naive MV4-11 cells (AID 1963823); note: nearly all actives have a fitted effect of over 40% in size
# Method in brief: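 SYKi-naive MV4-11 AML cells, 500 per well, were exposed to library compounds for 72 hr at 37 C, 5% CO2. Viability was then read by CellTiter-Glo luminescence after 10 min at room temperature.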
# [2] = Viability qHTS for spleen associated tyrosine kinase inhibitor (SYKi) drug resistant MV4-11 cells (AID 1963824); note: nearly all actives have a fitted effect of over 35% in size
# Method in brief: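 CellTiter-Glo luminescence, read 10 min after reagent addition, reports viability after a 72 hr compound exposure. Cells are an MV4-11 line made resistant to SYK inhibition, seeded at 500 per well onto compound-containing plates.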
# Potency is the fitted concentration of half-maximal effect.
SMILES,Potency [1],Potency [2]
COc1cc(OC)cc(N2CCN(C(=O)Nc3nc4cc(F)ccc4nc3OC)CC2)c1,0.934 µM (active),1.05 µM (active)
Cc1ccc(-c2c(C(=O)CF)n(CCCO)c3ncnc(N)c23)cc1,3.66 µM (active),10.3 µM (active)
C/C(=C\C=C\C(C)C1CCC2(C)C3CCC4C(C)(C)C(=O)CCC45CC35CCC12C)C(=O)O (configuration not stated),inactive,6.32 µM (active)
Cc1ccccc1CN1C2=NCCN2C(=O)C2=C1CCN(Cc1ccccc1)C2,16.4 µM (active),9.2 µM (active)
CC1(O)CC(O)C2(O)C=COC(O[C@@H]3O[C@H](CO)[C@@H](O)[C@H](O)[C@H]3O)C12 (some centres not stated),inactive,inactive
CC(=O)C1(C)CCC2C3C=C(C)C4=CC(=O)CCC4(C)C3CCC21C (configuration not stated),5.8 µM (active),7.31 µM (active)
COc1cc(C2c3cc4c(c(O)c3CC(CO)C2C(=O)O)OCO4)cc(OC)c1O (configuration not stated),2.52 µM (active),2 µM (active)
CCC(CC)(NC(=O)C(C)C)C(=O)N[C@@H](CCCN=C(N)N)C(=O)NC1(C(=O)NC(c2ccc(F)cc2)c2ccc(F)cc2)CCCC1,inactive,inactive
Nc1ncnc2c1nc(Cl)n2C1OC2COP(=O)(O)OC2C1O (configuration not stated),0.517 µM (active),0.461 µM (active)
CC(=O)OC[C@@]12[C@@H](OC(C)=O)C[C@@H](C)[C@](C)([C@@H]3C[C@H]4C=CO[C@H]4O3)[C@H]1CCC[C@]21CO1,inactive,inactive
OC[C@H]1O[C@@H](O[C@H]2[C@H](O)[C@@H](CO)O[C@@H](OCc3ccccc3)[C@@H]2O[C@@H]2OC[C@](O)(CO)[C@H]2O)[C@H](O)[C@@H](O)[C@@H]1O,inactive,inactive
